Measurements as given in PubChem BioAssay AID1159580 (chemical genetic matrix, 2015).
Out of some 5,500 compounds screened, about 2,000 (36%) were called active. Not shown: some 18% with an inconclusive outcome. Rule as the data show it: active = normalized growth mostly below about 0.91 (no sharp cut-off); inconclusive = no clear call, values can overlap the other calls; inactive = mostly above about 0.92. This is one part of the list.

Experiment: chemical genetic growth profiling, strain panel (AID 1159580);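 also: tested at 20 µM; growth read once vehicle control cultures reached saturation at 30 °C; 1 = growth at the plate median or of vehicle wells; lower values mean less growth of the strain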
Conditions: S. cerevisiae deletion strains, growth OD
[1] = locus YHR030C, strain SLT2, stronger effect = lower value
[2] = locus YHR079C, strain IRE1, stronger effect = lower value
[3] = locus YJL095W, strain BCK1, stronger effect = lower value
[4] = locus YJR066W, strain TOR1, stronger effect = lower value
[5] = locus YLR113W, strain HOG1, stronger effect = lower value
[6] = locus YNL183C, strain NPR1, stronger effect = lower value
[7] = locus YOR231W, strain MKK1, stronger effect = lower value
[8] = locus YPL256C, strain CLN2, stronger effect = lower value
[9] = locus YDL101C, strain DUN1, stronger effect = lower value

Measured: normalized growth

C[n+]1ccccc1/C=N\O
inactive: [1] 0.981 | [2] 0.987 | [3] 0.996 | [4] 0.932 | [5] 0.997 | [6] 0.934 | [7] 1 | [8] 0.974

CN1C(=O)CN=C(c2ccccc2)c2ccccc21
inactive: locus YAL013W, strain DEP1, stronger effect = lower value 1.01 | locus YBR229C, strain ROT2, stronger effect = lower value 0.997 | locus YCL061C, strain MRC1, stronger effect = lower value 0.999 | [9] 0.995 | locus YDR150W, strain NUM1, stronger effect = lower value 0.86 | locus YEL061C, strain CIN8, stronger effect = lower value 1 | locus YGR078C, strain PAC10, stronger effect = lower value 1 | [1] 1.03 | locus YHR087W, strain rtc3, stronger effect = lower value 0.995 | locus YJR043C, strain POL32, stronger effect = lower value 1.01 | locus YJR075W, strain HOC1, stronger effect = lower value 0.994 | locus YKL190W, strain CNB1, stronger effect = lower value 1 | locus YLR039C, strain RIC1, stronger effect = lower value 1.02 | locus YLR058C, strain SHM2 (second series), stronger effect = lower value 1.01 | locus YLR085C, strain ARP6, stronger effect = lower value 1.02 | locus YLR262C, strain YPT6, stronger effect = lower value 1.01 | locus YML094W, strain GIM5, stronger effect = lower value 1 | locus YMR219W, strain ESC1, stronger effect = lower value 1 | locus YMR263W, strain SAP30, stronger effect = lower value 0.981 | locus YMR307W, strain GAS1, stronger effect = lower value 1.02 | locus YNL153C, strain GIM3, stronger effect = lower value 1 | locus YNL298W, strain CLA4 (second series), stronger effect = lower value 1.01 | locus YNL322C, strain KRE1, stronger effect = lower value 0.991 | locus YNR030W, strain Alg12, stronger effect = lower value 1.02 | locus YPL055C, strain LGE1, stronger effect = lower value 0.854 | locus YPL241C, strain CIN2, stronger effect = lower value 1.05 | locus YPR135W, strain CTF4, stronger effect = lower value 0.979

Cc1cc(SCc2[nH]nc3oc(=O)cc(C)c23)c(Cl)cc1Cl
inactive: locus YAR019C, strain CDC15, stronger effect = lower value 0.979 | locus YBL105C, strain PKC1, stronger effect = lower value 0.993 | locus YBR135W, strain CKS1, stronger effect = lower value 0.984 | locus YBR136W, strain MEC1, stronger effect = lower value 0.987 | locus YBR160W, strain CDC28, stronger effect = lower value 0.986 | locus YDL017W, strain CDC7, stronger effect = lower value 0.988 | locus YDL028C, strain MPS1, stronger effect = lower value 0.991 | [9] 0.989 | locus YDL108W, strain KIN28, stronger effect = lower value 0.98 | locus YDL132W, strain cdc53, stronger effect = lower value 0.987 | locus YDL214C, strain PRR2, stronger effect = lower value 1.01 | locus YDR052C, strain DBF4, stronger effect = lower value 0.981 | locus YDR054C, strain cdc34, stronger effect = lower value 0.983 | locus YDR226W, strain ADK1, stronger effect = lower value 0.972 | locus YDR477W, strain SNF1, stronger effect = lower value 1.01 | locus YER123W, strain YCK3, stronger effect = lower value 0.993 | locus YER133W, strain GLC7, stronger effect = lower value 1.03 | locus YFL009W, strain cdc4, stronger effect = lower value 0.984 | locus YFL029C, strain CAK1, stronger effect = lower value 0.979 | locus YFR003C, strain YPI1, stronger effect = lower value 0.994 | locus YFR019W, strain FAB1, stronger effect = lower value 0.995 | locus YFR028C, strain CDC14, stronger effect = lower value 0.99 | locus YGR040W, strain KSS1, stronger effect = lower value 1.01 | locus YGR052W, strain FMP48, stronger effect = lower value 1.03 | locus YGR092W, strain DBF2, stronger effect = lower value 0.973 | [1] 1.1 | [2] 0.992 | locus YHR082C, strain KSP1, stronger effect = lower value 1.13 | locus YHR205W, strain SCH9, stronger effect = lower value 0.968 | locus YIL147C, strain SLN1, stronger effect = lower value 0.979 | [3] 0.947 | locus YJL128C, strain PBS2, stronger effect = lower value 0.933 | locus YJL157C, strain FAR1, stronger effect = lower value 1 | locus YJR016C, strain ILV3, stronger effect = lower value 0.994 | locus YJR066W, strain TOR1 (second series), stronger effect = lower value 0.983 | [4] 1.05 | locus YKL048C, strain ELM1, stronger effect = lower value 0.993 | locus YKL067W, strain YNK1, stronger effect = lower value 1.01 | locus YKL101W, strain HSL1, stronger effect = lower value 1.01 | locus YKL193C, strain SDS22, stronger effect = lower value 0.982 | locus YKL203C, strain TOR2, stronger effect = lower value 1.04 | [5] 1 | locus YLR133W, strain CKI1, stronger effect = lower value 0.998 | locus YLR403W, strain SFP1, stronger effect = lower value 0.996 | locus YML070W, strain DAK1, stronger effect = lower value 1.02 | locus YMR001C, strain CDC5, stronger effect = lower value 0.99 | locus YMR205C, strain PFK2 (second series), stronger effect = lower value 1.03 | locus YMR277W, strain FCP1, stronger effect = lower value 0.981 | locus YNL006W, strain LST8, stronger effect = lower value 0.984 | locus YNL020C, strain ARK1, stronger effect = lower value 0.981 | locus YNL161W, strain CBK1, stronger effect = lower value 1.01 | [6] 1.05 | locus YNL207W, strain RIO2, stronger effect = lower value 0.986 | locus YNL222W, strain SSU72, stronger effect = lower value 0.979 | locus YNL307C, strain MCK1 (second series), stronger effect = lower value 0.994 | locus YOL078W, strain AVO1, stronger effect = lower value 0.998 | locus YOL136C, strain PFK27, stronger effect = lower value 1.01 | locus YOR061W, strain CKA2, stronger effect = lower value 0.973 | locus YOR119C, strain RIO1, stronger effect = lower value 1.08 | [7] 0.985 | locus YOR329C, strain SCD5, stronger effect = lower value 0.989 | locus YPL031C, strain PHO85, stronger effect = lower value 0.988 | locus YPL153C, strain RAD53, stronger effect = lower value 0.987 | locus YPL204W, strain HRR25, stronger effect = lower value 0.97 | locus YPL209C, strain IPL1, stronger effect = lower value 0.991 | [8] 1.08 | locus YPR025C, strain CCL1, stronger effect = lower value 0.99 | locus YPR106W, strain ISR1, stronger effect = lower value 1 | locus YPR111W, strain DBF20, stronger effect = lower value 0.974 | strain NNK1, stronger effect = lower value 0.985 | strain TSCII, stronger effect = lower value 0.98
